# Measurements published in article PMC5540273 (PLoS ONE, 2017).
# Legend:
# Settings in all cases: concentration: 1 μM,replicates: in singlicate; n = 1
# BMX = system: BMX
# BRAF = system: BRAF
# BRK = system: T1, BRK
# T1 construct: gene PTK6
# BRSK1 = system: BRSK1
# BRSK2 = system: BRSK2
# BTK = system: BTK
# BUB1 = system: BUB1
# CAMK1B = system: CAMK1B
# CAMK1D = system: CAMK1D
# CAMK1G = system: CAMK1G
# 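Note: KINOMEscan kinase panel screen.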
compound,measurement,setting,value
Cc1ccc(Nc2ccnc(Nc3ccc4c(c3)CS(=O)(=O)C4)n2)cc1O.Cl [GW579362],%Inh,BMX,80%
same,%Inh,BRAF,77%
same,%Inh,BRK,95%
same,%Inh,BRSK1,10%
same,%Inh,BRSK2,3%
same,%Inh,BTK,100%
same,%Inh,BUB1,99.3%
same,%Inh,CAMK1B,31%
same,%Inh,CAMK1D,38%
same,%Inh,CAMK1G,34%
Cn1ccc2ncnc(Oc3ccc(NC(=O)Nc4cnn(C(C)(C)C)c4)c(Cl)c3)c21,%Inh,BMX,0%
same,%Inh,BRAF,77%
same,%Inh,BRK,0%
same,%Inh,BRSK1,0%
same,%Inh,BRSK2,12%
same,%Inh,BTK,0%
same,%Inh,BUB1,0%
same,%Inh,CAMK1B,9%
same,%Inh,CAMK1D,0%
same,%Inh,CAMK1G,0%
Cl.Cl.NC[C@H](CC1CCCCC1)NC(=O)c1ccc(-c2ccnc3[nH]ccc23)s1 [GSK1581428],%Inh,BMX,2%
same,%Inh,BRAF,0%
same,%Inh,BRK,5%
same,%Inh,BRSK1,11%
same,%Inh,BRSK2,17%
same,%Inh,BTK,0%
same,%Inh,BUB1,44%
same,%Inh,CAMK1B,0%
same,%Inh,CAMK1D,36%
same,%Inh,CAMK1G,9%
C[C@@H](Oc1cc(-n2cnc3cc(-c4ccncc4)ccc32)sc1C(N)=O)c1ccccc1Cl [GSK479719],%Inh,BMX,18%
same,%Inh,BRAF,1%
same,%Inh,BRK,15%
same,%Inh,BRSK1,58%
same,%Inh,BRSK2,79%
same,%Inh,BTK,0%
same,%Inh,BUB1,23%
same,%Inh,CAMK1B,18%
same,%Inh,CAMK1D,6%
same,%Inh,CAMK1G,0%
O=C1NCCc2[nH]c(-c3ccncc3)cc21,%Inh,BMX,35%
same,%Inh,BRAF,0%
same,%Inh,BRK,0%
same,%Inh,BRSK1,0%
same,%Inh,BRSK2,6%
same,%Inh,BTK,0%
same,%Inh,BUB1,20%
same,%Inh,CAMK1B,1%
same,%Inh,CAMK1D,11%
same,%Inh,CAMK1G,0%
Cn1ccc2ncnc(Oc3ccc(NC(=O)Nc4ccnc(C(F)(F)F)c4)c(Cl)c3)c21,%Inh,BMX,17%
same,%Inh,BRAF,45%
same,%Inh,BRK,0%
same,%Inh,BRSK1,0%
same,%Inh,BRSK2,0%
same,%Inh,BTK,0%
same,%Inh,BUB1,5%
same,%Inh,CAMK1B,0%
same,%Inh,CAMK1D,0%
same,%Inh,CAMK1G,31%
Cn1ccc2ncnc(Oc3ccc(NC(=O)Nc4cccc(C(F)(F)F)c4)c(F)c3)c21,%Inh,BMX,1%
same,%Inh,BRAF,62%
same,%Inh,BRK,0%
same,%Inh,BRSK1,0%
same,%Inh,BRSK2,2%
same,%Inh,BTK,30%
same,%Inh,BUB1,0%
same,%Inh,CAMK1B,0%
same,%Inh,CAMK1D,12%
same,%Inh,CAMK1G,11%
O=C(Nc1n[nH]c2cc(-c3ccco3)ccc12)C1CC1 [SB-737447],%Inh,BMX,0%
same,%Inh,BRAF,0%
same,%Inh,BRK,0%
same,%Inh,BRSK1,31%
same,%Inh,BRSK2,46%
same,%Inh,BTK,0%
same,%Inh,BUB1,0%
same,%Inh,CAMK1B,0%
same,%Inh,CAMK1D,0%
same,%Inh,CAMK1G,100%
Cc1nnc(-c2ccc3occ(-c4ccc(S(C)=O)cc4)c3n2)o1 (centres unmarked),%Inh,BMX,0%
same,%Inh,BRAF,0%
same,%Inh,BRK,0%
same,%Inh,BRSK1,0%
same,%Inh,BRSK2,0%
same,%Inh,BTK,0%
same,%Inh,BUB1,0%
same,%Inh,CAMK1B,0%
same,%Inh,CAMK1D,17%
same,%Inh,CAMK1G,3%
CC(=O)Nc1ccc(-c2cc3ncnc(SCC(=O)O)c3s2)cc1,%Inh,BMX,0%
same,%Inh,BRAF,4%
same,%Inh,BRK,0%
same,%Inh,BRSK1,28%
same,%Inh,BRSK2,3%
same,%Inh,BTK,0%
same,%Inh,BUB1,47%
same,%Inh,CAMK1B,0%
same,%Inh,CAMK1D,0%
same,%Inh,CAMK1G,19%
COC(=O)c1cccc(NC(=O)NC2CCN(c3ccnc(NCc4ccc(F)cc4)n3)CC2)c1 [GSK1379860],%Inh,BMX,11%
same,%Inh,BRAF,2%
same,%Inh,BRK,10%
same,%Inh,BRSK1,0%
same,%Inh,BRSK2,0%
same,%Inh,BTK,0%
same,%Inh,BUB1,21%
same,%Inh,CAMK1B,67%
same,%Inh,CAMK1D,0%
same,%Inh,CAMK1G,0%
CC(=O)Nc1nc2cnc(Nc3cc(NC(=O)c4cccc(CC(C)(C)C#N)c4)ccc3C)nc2s1,%Inh,BMX,9%
same,%Inh,BRAF,99.9%
same,%Inh,BRK,0%
same,%Inh,BRSK1,23%
same,%Inh,BRSK2,14%
same,%Inh,BTK,51%
same,%Inh,BUB1,30%
same,%Inh,CAMK1B,0%
same,%Inh,CAMK1D,8%
same,%Inh,CAMK1G,0%
c1ccc(Oc2ccc(Nc3ccnc4ccc(-c5ccccn5)cc34)cc2)cc1 [GW407034],%Inh,BMX,44%
same,%Inh,BRAF,13%
same,%Inh,BRK,81%
same,%Inh,BRSK1,12%
same,%Inh,BRSK2,0%
same,%Inh,BTK,61%
same,%Inh,BUB1,12%
same,%Inh,CAMK1B,5%
same,%Inh,CAMK1D,0%
same,%Inh,CAMK1G,5%
CS(=O)c1ccc(-c2coc3ccc(-c4n[nH]c(=O)o4)cc23)cc1 (centres unmarked),%Inh,BMX,0%
same,%Inh,BRAF,12%
same,%Inh,BRK,0%
same,%Inh,BRSK1,0%
same,%Inh,BRSK2,2%
same,%Inh,BTK,20%
same,%Inh,BUB1,14%
same,%Inh,CAMK1B,14%
same,%Inh,CAMK1D,0%
same,%Inh,CAMK1G,12%
CC(C)S(=O)(=O)N1CCN(Cc2ccc3c(c2)nc(NC(=O)c2ccsc2)n3C[C@H](O)c2ccccc2)CC1 [GW635815],%Inh,BMX,10%
same,%Inh,BRAF,0%
same,%Inh,BRK,8%
same,%Inh,BRSK1,0%
same,%Inh,BRSK2,0%
same,%Inh,BTK,0%
same,%Inh,BUB1,13%
same,%Inh,CAMK1B,0%
same,%Inh,CAMK1D,12%
same,%Inh,CAMK1G,19%
CN(c1ccc2c(c1)nc(NCc1ccc(F)cc1)n2C)c1ccnc(Nc2ccc(CS(C)(=O)=O)cc2)n1.Cl [GW813244],%Inh,BMX,16%
same,%Inh,BRAF,96.8%
same,%Inh,BRK,88%
same,%Inh,BRSK1,0%
same,%Inh,BRSK2,0%
same,%Inh,BTK,0%
same,%Inh,BUB1,50%
same,%Inh,CAMK1B,0%
same,%Inh,CAMK1D,0%
same,%Inh,CAMK1G,22%
COc1cccc(OC)c1C(=O)Nc1cccc(-c2nn3ccccc3c2-c2ccnc(Nc3cccc(F)c3)n2)c1 [GSK361065],%Inh,BMX,21%
same,%Inh,BRAF,17%
same,%Inh,BRK,19%
same,%Inh,BRSK1,0%
same,%Inh,BRSK2,16%
same,%Inh,BTK,0%
same,%Inh,BUB1,11%
same,%Inh,CAMK1B,0%
same,%Inh,CAMK1D,13%
same,%Inh,CAMK1G,0%
